# LASV entry inh: qHTS for Inhibitors of binding or entry into cells for Lassa Virus; Lassa virus pseudotype entry inhibition, cell reporter; Potency, µM (doses to about 37.9 µM), without a hit: at the top dose activity change, negative = inhibition, actives largely listed as inhibitors; 300,000 tested, 1.2% active; calls by dose curve; tested in HEK293 cells; note: potency is the fitted concentration of half-maximal effect; nearly all actives have a fitted effect of over 50% in size
# HCMV inh: qHTS Assay for inhibitors of the human cytomegalovirus (HCMV). AID 1259415, 2018. HFF cells, HCMV-luciferase reporter, 72 h; hits give low values. 410,000 tested, 4.5% active. activity change, negative = inhibition, % at 57.5 µM; in the data active = activity change below about -60%; inconclusive = no clear call, values can overlap the other calls; inactive = above about -39%
#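 Screen run at 2 compound doses on HFFs infected with reporter HCMV, MOI 1 PFU/cell. Luciferase activity from cell lysates at 72 h post infection gave inhibition relative to buffer-only and Salinomycin wells.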
# Marburg entry inh: qHTS for inhibitors of binding or entry into cells for Marburg Virus; 300,000 tested, 1.8% active; AID 540276, 2011; Potency, µM (top dose mostly 37.8 µM), without a hit: top-dose activity change, negative = inhibition, hits mostly inhibitors; Marburg virus pseudotyped entry inhibition, cell reporter; calls by dose curve; tested in HEK293 cells; note: potency is the fitted concentration of half-maximal effect
# HCV inhibitor: qHTS Assay for Inhibitors of Hepatitis C Virus (HCV) | Huh7.5.1 HCVcc-Cre infection, luciferase reporter, 44 h | Potency, µM (series often up to 41.8 µM), for inactives: top-dose activity change, negative = inhibition, hits mostly inhibitors | 340,000 tested, 3.4% active | AID 651820, 2012; active = well fitted inhibition curve with a large enough effect; inconclusive = small, poorly fitted or top-dose-only effect, or another doubt; inactive = no such curve, though single readings can be large or run the other way; note: potency is the fitted concentration of half-maximal effect
#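 Cells (1,000/well) were plated 4 h before compound, then infected with HCVcc-Cre virus (~0.5 moi). After 44 h further culture, infection was read as luciferase luminescence following a 15 min substrate incubation at room temperature.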
# VACV Venus inh: qHTS for Stage-Specific Inhibitors of Vaccinia Orthopoxvirus: Venus Reporter Primary qHTS. Vaccinia virus Venus reporter expression, fluorescence. Potency, µM (highest dose often 36.5 µM), for inactives: at the top dose activity change, negative = inhibition, hits mostly inhibitors. 330,000 tested, 0.46% active; calls by dose curve; tested in A549 cells; note: potency is the fitted concentration of half-maximal effect; nearly all actives have a fitted effect of over 30% in size
# Vaccinia mCherry: qHTS for Stage-Specific Inhibitors of Vaccinia Orthopoxvirus: mCherry Reporter Primary qHTS; Vaccinia virus mCherry reporter infection, fluorescence; Potency, µM (top dose mostly 36.5 µM), for the others: at the top dose activity change, negative = inhibition, actives largely listed as inhibitors; 310,000 tested, 0.63% active; calls by dose curve; tested in A549 cells; note: potency is the fitted concentration of half-maximal effect; nearly all actives have a fitted effect of over 35% in size
# * marks the source's active call; other numbers are inactive results; i = inactive; ? = inconclusive; · = not tested or not shown; + = active, no number; [ ] = another dose, or the depositor's remark. Sampled rows, rich in hits. Any-hit rate of the full collection: about 7.8%. % is set by controls: 0 for no effect and ±100 for the full control effect.
SMILES,LASV entry inh,HCMV inh,Marburg entry inh,HCV inhibitor,VACV Venus inh,Vaccinia mCherry
CC(C)COc1ccc(-c2nnc(-c3ccco3)o2)cc1,7.3µM*,64,?,?,·,·
Cc1ccc(CNC(=O)Cn2nc(N3CCN(c4ccccc4)CC3)ccc2=O)cc1,-4%[46.1 µM],-35,·,·,0%,-5%
Cc1nc(SCC(=O)Nc2ccccc2C(F)(F)F)c(C#N)c(C)c1CC(=O)c1ccc(Br)cc1,·,39,·,·,·,·
O=[N+]([O-])c1ccc(NC(c2ccccc2)c2ccc3cccnc3c2O)cc1 (stereo not given),?,-97*,1.4µM*,?,?,?
CCOc1ccccc1N(C(=O)CNC(=O)c1ccco1)C(C(=O)NC1CCCC1)c1ccncc1 (stereo not given),24%,-61*,-25%[46.1 µM],-8%,-2%,-8%
CCN1CCN(C(=S)c2ccc(-c3ccccc3)cc2)CC1,·,-81*,·,4%,·,·
Cc1ccc(N(CC(=O)NCCSc2ccccc2)S(=O)(=O)c2ccc(F)cc2)cc1,-13%[46.1 µM],-65*,·,·,-9%,i
Cc1cc(F)ccc1NC(=O)CCn1nc(C)c(S(=O)(=O)N2CCCCC2)c1C,?,?,·,·,-10%,-12%
CC(C)c1ccc(NC(=O)C2C3C=CC4(O3)C2C(=O)N(CCCN2CCCCC2)C4C(=O)NC2CCCCC2)cc1 (stereo not given),·,-77*,3%[46.1 µM],-14%,-3%,7%
O=C(COc1ccc2c(-c3ccccc3)cc(=O)oc2c1)N[C@@H](Cc1c[nH]c2ccc(O)cc12)C(=O)O,·,19,·,?,-6%,2%
O=C(Nc1ccc(Br)cc1)c1ccc(F)c(S(=O)(=O)N2CCN(c3ccccn3)CC2)c1,?,-89*,?,7.1µM*,-30%,-11%
Oc1c(C(Nc2ccccn2)c2cccnc2)cc(Cl)c2cccnc12 (stereo not given),?,2,?,?,?,?
CC(=O)/C(N=Nc1ccc2c(c1)OCCO2)=C(\C)O,?,-71*,?,-24%,·,·
CCN(CC(=O)Nc1ccc(S(=O)(=O)N2CCCC2)cc1)CC(=O)Nc1ccccc1C(F)(F)F,·,9,·,11µM*,·,·
CC(C)(C)n1nnnc1C(c1cc2ccccc2o1)N(Cc1ccccc1)Cc1ccccc1 (stereo not given),·,-87*,·,·,-23%,?
C[C@@H]1COc2cccc(NC3CC3)c2S(=O)(=O)N1,·,0,·,·,·,·
COc1ccc(Nc2nc(N3CCCC3)nc3ccccc23)c(OC)c1,16µM*,?,?,3.2µM*,11µM*,?
CCOC(=O)c1cnc(-n2nc(C)cc2C)nc1NC,10%,-8,-7%,-13%,·,·
CCc1cc2c3c(c1)C1(C(=O)N3C(C)(C)C=C2C)C(C#N)=C(N)Oc2[nH]c(=O)[nH]c(=O)c21 (stereo not given),?,-75*,?,?,-5%,-12%
COc1ccc(-c2nc3ccc(NC(C)=O)cc3c(=O)n2Cc2cccc(Cl)c2)cc1COc1ccc(NC(C)=O)cc1,·,·,·,·,-14%,-5%
O=C(c1cccs1)c1ccc(-c2cccs2)s1,?,11,11µM*,?,68%,11%
CCc1ccc2c(c1)NC(=O)C2(C)Cc1ccccc1OC (stereo not given),·,-71*,·,·,-19%,-14%
c1ccc(-c2csc(Nc3cccnc3)n2)nc1,24%,54,6%,10µM*,·,·
COc1ccc(/C=C/C(=O)O)cc1S(=O)(=O)NCc1ccco1,0%[46.1 µM],11,4%[46.1 µM],8%,-4%,i
Cc1ccc(Cn2c(=N)n(CC(O)c3ccco3)c3ccccc32)cc1 (stereo not given),-21%,-26,11µM*,?,?,·
SMILES,LASV entry inh,HCMV inh,Marburg entry inh,HCV inhibitor,VACV Venus inh,Vaccinia mCherry
Cc1ccccc1C(=O)c1cccn1CC(=O)NCCCN1CCCCC1,-9%[46.1 µM],-11,-30%[46.1 µM],24%,-13%,-2%
CCCC(=O)Nc1ccc2nc(SCCOc3ccccc3)sc2c1,-16%[46.1 µM],-60*,-26%[46.1 µM],·,-13%,-12%
CCCCCCCCNCCS(=O)(=O)NCCCCCCCC,·,-102*,·,3.2µM*,-16%,i
NC(=S)NN=Cc1nccc2c(C(F)(F)F)cccc12,·,-74*,·,·,?,?
O=C(N/N=C/c1c[nH]c2ccccc12)c1cc(Br)ccc1O,·,19,·,15%,·,·
C/C(CC(c1ccccc1)c1c(O)c2ccccc2oc1=O)=N\NC(N)=S (stereo not given),0%,48,?,2%,7.9µM*,4µM*
NCCCCNS(=O)(=O)c1cccc2c(Cl)cccc12,·,·,4µM*,·,·,·
Cc1ccc(CNC(=O)CSc2nc(=O)[nH]c3c2CCCC3)cc1,14%[46.1 µM],13,·,·,-6%[7.34 µM],-7%[7.34 µM]
COC(=O)C1=C(C)N(Cc2ccccc2)C(=NCCc2cccnc2)N[C@H]1c1ccc(Br)cc1,·,·,·,2.8µM*,13µM*,?
CCOC(=O)c1ccccc1NC1(c2ccc(OC)cc2)C(=O)c2ccccc2C1=O,14%[46.1 µM],6,·,·,-14%,-22%
Cc1cc(C(F)(F)F)cc(NNC(=O)NC(=O)c2c(F)cccc2Cl)n1,?,?,7.1µM*,-15%,0%,?
CCc1ccccc1NC(=O)CN1C(=O)c2ccccc2Sc2ncccc21,10%[46.1 µM],-1,·,·,-13%,-13%
COCCCn1c(SCc2cccc(C(F)(F)F)c2)nc2cc(OC)c(OC)cc2c1=N,?,-8,9%,2%,·,·
Clc1ccc(Nc2nc(-c3ccncc3)cs2)cc1,15%,7,7.9µM*,?,-20%,?
CCn1nc(C)cc1C(=O)N1CCCC(C(=O)c2ccc3ccccc3c2)C1 (stereo not given),·,0,·,?,·,·
c1ccc(-c2cc3c(Nc4ccc5c(c4)OCCO5)nccc3[nH]2)cc1,·,0,·,·,·,·
Cc1ccc(C[C@H]2CC(=O)N(c3ccc4c(c3)OCCO4)C2=O)cc1,·,·,11%[46.1 µM],·,·,·
CC(C)(C)C(=O)NC(=S)Nc1cc(C(=O)O)ccc1Cl,14%,-61*,?,12%,-3%,-13%
Cc1cccc(Oc2nc(-c3ccccc3)cc(C)c2S(C)(=O)=O)c1C,?,0,?,10µM*,?,·
Cc1ccc(NC(=O)C2CCN(S(=O)(=O)c3ccc(N4CCCC4=O)cc3)CC2)cc1Cl,?,-86*,?,10µM*,-17%,-10%
N#CCOc1nc(N2CCCC2)nc(N2CCCC2)n1,-13%,-24,3%,?,·,·
COc1ccc(C2=NOC(Cn3nc(-c4ccccc4)cc3C(=O)NCc3cccs3)C2)cc1 (stereo not given),·,47,·,?,-17%,-13%

# High-throughput results as filed in PubChem.
